Source: PubChem BioAssay AID1159580 (chemical genetic matrix, 2015)
Where “and” joins values, the source holds several entries; their conditions need not be identical. Identical values can stand only once. Among all 5,500 compounds or so, about 2,000 (36%) were called active. About 18% were inconclusive and are not listed. Cut-off read from the data, not from the text of the source: active = normalized growth mostly below about 0.91 (no sharp cut-off); inconclusive = no clear call, values can overlap the other calls; inactive = mostly above about 0.92. Some of the results follow.

Test: chemical genetic growth profiling, strain panel (AID 1159580);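 note: tested at 20 µM; growth read once vehicle control cultures reached saturation at 30 °C; 1 = growth at the plate median or of vehicle wells; lower values mean less growth of the strain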
Settings: S. cerevisiae deletion strains, growth OD

Measured: normalized growth

CC(C)CCCC(C)[C@H]1CCC2C3CC=C4C[C@@H](O)CC[C@]4(C)C3CC[C@@]21C (some centres undefined)
inactive: locus YAL021C, strain ccr4, hits give low values 0.974 | locus YAL026C, strain drs2, hits give low values 0.96 | locus YAL030W, strain snc1, hits give low values 0.979 | locus YBL061C, strain skt5, hits give low values 0.99 | locus YBR009C, strain hhf1, hits give low values 0.986 | locus YBR021W, strain FUR4, hits give low values 1.01 | locus YBR023C, strain chs3, hits give low values 0.989 | locus YBR171W, strain sec66, hits give low values 0.987 | locus YBR229C, strain ROT2, hits give low values 1.01 | locus YBR231C, strain swc5, hits give low values 0.989 | locus YBR279W, strain paf1, hits give low values 0.951 | locus YCL011C, strain gbp2, hits give low values 0.972 | locus YCL016C, strain dcc1, hits give low values 0.994 | locus YCL029C, strain bik1, hits give low values 0.979 | locus YCL061C, strain MRC1, hits give low values 0.985 | locus YCL069W, strain vba3, hits give low values 0.964 | locus YCR088W, strain abp1, hits give low values 0.992 | locus YDL005C, strain med2, hits give low values 0.976 | locus YDL035C, strain GPR1, hits give low values 1.03 | locus YDL040C, strain nat1, hits give low values 0.986 | locus YDL074C, strain BRE1, hits give low values 1.03 | locus YDL101C, strain DUN1, hits give low values 1.01 | locus YDL134C, strain PPH21, hits give low values 1.03 | locus YDL185W, strain tfp1, hits give low values 0.994 | locus YDL192W, strain arf1, hits give low values 0.992 | locus YDR001C, strain nth1, hits give low values 0.981 | locus YDR069C, strain doa4, hits give low values 0.966 | locus YDR101C, strain arx1, hits give low values 0.962 | locus YDR137W, strain rgp1, hits give low values 0.916 | locus YDR159W, strain sac3, hits give low values 0.963 | locus YDR162C, strain NBP2, hits give low values 1 | locus YDR195W, strain ref2 0.957 | locus YDR297W, strain sur2, hits give low values 0.985 | locus YDR318W, strain mcm21, hits give low values 1.01 | locus YDR334W, strain swr1, hits give low values 0.964 | locus YDR335W, strain msn5, hits give low values 0.996 | locus YDR388W, hits give low values 0.988 | locus YDR392W, strain spt3, hits give low values 0.935 | locus YDR502C, strain sam2, hits give low values 0.974 | locus YEL003W, strain gim4, hits give low values 0.982 | locus YEL037C, strain rad23, hits give low values 0.953 | locus YEL061C, strain CIN8 (second series), hits give low values 0.965 | locus YEL061C, strain CIN8, hits give low values 1.01 | locus YER015W, strain faa2, hits give low values 0.995 | locus YER016W, strain bim1, hits give low values 0.987 | locus YER110C, hits give low values 0.991 | locus YER111C, strain swi4, hits give low values 0.985 | locus YER155C, strain BEM2 (second series), hits give low values 0.984 | locus YER155C, strain BEM2, hits give low values 1.01 | locus YER167W, strain BCK2, hits give low values 1 | locus YFR010W, strain ubp6, hits give low values 0.961 | locus YGL078C, strain dbp3, hits give low values 0.996 | locus YGL086W, strain mad1, hits give low values 0.991 | locus YGL167C, strain pmr1, hits give low values 0.99 | locus YGL173C, strain kem1, hits give low values 0.984 | locus YGL227W, strain vid30, hits give low values 0.99 | locus YGL240W, strain doc1, hits give low values 0.986 | locus YGL248W, strain PDE1, hits give low values 1.03 | locus YGL253W, strain hxk2, hits give low values 0.976 | locus YGR078C, strain PAC10, hits give low values 1.01 | locus YGR135W, strain pre9, hits give low values 1 | locus YGR252W, strain gcn5, hits give low values 0.978 | locus YHR013C, strain ard1, hits give low values 0.96 | locus YHR027C, strain rpn1, hits give low values 0.997 | locus YHR030C, strain SLT2, hits give low values 1.01 and 1.02 | locus YHR079C, strain IRE1 (second series), hits give low values 0.997 | locus YHR079C, strain IRE1, hits give low values 1.01 | locus YHR094C, strain hxt1, hits give low values 0.988 | locus YHR129C, strain ARP1, hits give low values 0.999 | locus YHR142W, strain chs7, hits give low values 0.956 | locus YHR200W, strain rpn10, hits give low values 0.995 | locus YIL066C, strain RNR3, hits give low values 1.01 | locus YIL073C, strain SPO22, hits give low values 1 | locus YIL125W, strain kgd1, hits give low values 0.99 | locus YIR030C, strain dcg1, hits give low values 0.987 | locus YJL092W, strain hpr5, hits give low values 0.992 | locus YJL095W, strain BCK1 (second series), hits give low values 0.987 | locus YJL095W, strain BCK1, hits give low values 1.04 and 1.01 | locus YJL115W, strain asf1, hits give low values 0.981 | locus YJL129C, strain trk1, hits give low values 0.968 | locus YJL134W, strain LCB3, hits give low values 1.01 | locus YJL154C, strain vps35, hits give low values 0.981 | locus YJL164C, strain tpk1, hits give low values 0.985 | locus YJL166W, strain qcr8, hits give low values 0.985 | locus YJL168C, strain set2, hits give low values 1 | locus YJL187C, strain SWE1 (second series), hits give low values 1.01 | locus YJL187C, strain SWE1, hits give low values 0.974 | locus YJR043C, strain POL32, hits give low values 1.01 | locus YJR066W, strain TOR1, hits give low values 0.987
